Data taken from PubChem BioAssay (Tox21).
Where “and” joins values, the source holds several entries; their conditions need not be identical. Equal values may be shown once. Records with an inconclusive call do not appear. Where a call stands in place of a potency, no number is given. More than one record can exist for a structure, and the calls need not agree. Calls of active or inactive are those of the source. Unless noted, calls follow the shape of the full dose curve.

tested on: not listed separately; experiment: qHTS assay to identify small molecule agonists of the estrogen receptor beta (ER-beta) signaling pathway - cell viability counter screen (AID 1259380; active = well fitted curve in the direction sought with a large enough effect in the repeat runs; an effect the other way counts as inactive or inconclusive; also: nearly all actives have a fitted effect of over 30% in size; also: potency is read from the fitted curve at half-maximal effect); settings: ER-beta-bla HEK293T viability, CellTiter-Glo luminescence, 16 h; series mostly up to 92.4 µM
In short: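 Same-well viability counter screen. Cells: ER-beta-UAS-bla HEK293T, plated 6 hr before compound, in 2% charcoal-stripped FBS. Compound exposure 16 hr, 37C; viability by CellTiter-Glo luminescence after 30 min at room temperature.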

| SMILES | Potency |
| --- | --- |
| CNC(=S)N(C)C | inactive |
| CCCCCCCCCCCCCCCC(=O)OC(C)C | inactive |
| CCc1ccccc1CC | inactive |
| C=C(C)[C@H]1CC=C(C)C(=O)C1 | inactive |
| c1ccc(Oc2ccccc2)cc1 | inactive |
| Cc1ccc(S(=O)(=O)N=C=O)cc1 | inactive |
| Brc1ccc(Br)c(Br)c1 | inactive |
| c1ccc2c(c1)Cc1ccccc1-2 | inactive |
| Clc1ccccn1 | inactive |
| CC(=O)OCc1ccco1 | inactive |
| CCO[Si](CCC#N)(OCC)OCC | inactive |
| COCCOC(=O)c1ccccc1C(=O)OCCOC | inactive |
| CN(C)c1ccc(Cc2ccc(N(C)C)cc2)cc1 | inactive |
| N[C@H](Cc1c[nH]c2ccccc12)C(=O)O | inactive |
| CCCCCCCCCCCC(=O)OC | inactive |
| C=Cc1ccc(C)cc1 | inactive |
| CC(=O)OC1CC(C)OC(C)O1 (stereo not given) | inactive |
| CCCCCCCO | inactive |
| CCCCC(C=O)CC (stereo not given) | inactive |

| SMILES | Potency |
| --- | --- |
| C=CCCCCCCCCC(=O)O | inactive |
| CN(C)c1ccc(O)c2c1C[C@H]1C[C@H]3[C@H](N(C)C)C(=O)C(C(N)=O)=C(O)[C@@]3(O)C(=O)C1=C2O | 86.3 µM (active) and inactive |
| CC(C)(C#N)c1cc(Cn2cncn2)cc(C(C)(C)C#N)c1 | inactive |
| CN1C(=O)CC[C@H]1c1cccnc1 | inactive |
| CC1(C)OC[C@@H]2O[C@@]3(C(=O)O)OC(C)(C)O[C@H]3[C@@H]2O1 | inactive |
| O=C1c2ccccc2CCc2ccccc21 | inactive |
| C=CC[N+](C)(C)CC=C | inactive |
| Nc1ccc(Cl)c(N)c1 | inactive |
| CCCCCCCCCCCCCCCCO | inactive |
| OCc1cccc(Oc2ccccc2)c1 | inactive |
| CCCCOC(=O)c1ccc(N)cc1 | inactive |
| COc1ccc([N+](=O)[O-])cc1N | inactive |
| CC(CCl)OP(=O)(OC(C)CCl)OC(C)CCl (stereo not given) | inactive |
| CCCCCCCCCCO | inactive |
| N#Cc1ccccc1 | inactive |
| CC(=O)c1ccc(O)cc1 | inactive |
| COc1ccc(CCC(C)=O)cc1 | inactive |
| NCCNCCN | inactive |

tested on: not listed separately; experiment: qHTS assay to identify small molecule antagonists of the estrogen receptor beta (ER-beta) signaling pathway - cell viability counter screen (AID 1259382; active = well fitted curve in the direction sought with a large enough effect in the repeat runs; an effect the other way counts as inactive or inconclusive;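 also: HEK293T cells carrying ER-beta-UAS-bla reporter stimulated with estradiol; nearly all actives have a fitted effect of over 55% in size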); settings: ER-beta-UAS-bla HEK293T viability, CellTiter-Glo luminescence, 16 h; series mostly up to 92.4 µM
In short: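 Following a 6 hr plating period, HEK293T cells carrying a UAS-driven beta-lactamase reporter under ER-beta control received compounds and 1nM E2 (final). After 16 hr at 37C and 2 hr substrate loading, CellTiter-Glo luminescence indicated viability.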

| SMILES | outcome |
| --- | --- |
| CCCCCCCCCCCCCCCC(=O)OC(C)C | inactive |
| C=C(C)[C@H]1CC=C(C)C(=O)C1 | inactive |
| C[C@]12CC[C@@H]3c4ccc(O)cc4CC[C@H]3[C@@H]1C[C@@H](O)[C@@H]2O | inactive |
| Brc1ccc(Br)c(Br)c1 | inactive |
| COCCOC(=O)c1ccccc1C(=O)OCCOC | inactive |
| CN(C)c1ccc(Cc2ccc(N(C)C)cc2)cc1 | inactive |
| N[C@H](Cc1c[nH]c2ccccc12)C(=O)O | inactive |
| CC(=O)OC1CC(C)OC(C)O1 (stereo not given) | inactive |
| CC(C)(C#N)c1cc(Cn2cncn2)cc(C(C)(C)C#N)c1 | inactive |
| CC1(C)OC[C@@H]2O[C@@]3(C(=O)O)OC(C)(C)O[C@H]3[C@@H]2O1 | inactive |
| OCc1cccc(Oc2ccccc2)c1 | inactive |
| CCCCCCCCCCO | inactive |
| CC(=O)c1ccc(O)cc1 | inactive |
| COc1ccc(CCC(C)=O)cc1 | inactive |

target: Estrogen receptor (Homo sapiens) (UniProt P03372); experiment: qHTS assay to identify small molecule agonists of the estrogen receptor alpha (ER-alpha) signaling pathway in the presence of an antagonist (AID 1259383); settings: VM7Luc4E2 cells, ERE-luciferase, +ICI-182,780, 22 h; series mostly up to 92.4 µM; also: nearly all actives have a fitted effect of over 15% in size; also: potency is read from the fitted curve at half-maximal effect
In short: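 Cells are hormone-deprived for 5 days (charcoal-stripped FBS, no phenol red), plated for 24hr, spiked with 10.0nM ICI-182,780, then dosed at 15 concentrations. After 22hr at 37C, ONE-Glo luminescence reports ERE-luciferase activity.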

Estrogen receptor (Homo sapiens), sequence (P03372 whole entry, looked up): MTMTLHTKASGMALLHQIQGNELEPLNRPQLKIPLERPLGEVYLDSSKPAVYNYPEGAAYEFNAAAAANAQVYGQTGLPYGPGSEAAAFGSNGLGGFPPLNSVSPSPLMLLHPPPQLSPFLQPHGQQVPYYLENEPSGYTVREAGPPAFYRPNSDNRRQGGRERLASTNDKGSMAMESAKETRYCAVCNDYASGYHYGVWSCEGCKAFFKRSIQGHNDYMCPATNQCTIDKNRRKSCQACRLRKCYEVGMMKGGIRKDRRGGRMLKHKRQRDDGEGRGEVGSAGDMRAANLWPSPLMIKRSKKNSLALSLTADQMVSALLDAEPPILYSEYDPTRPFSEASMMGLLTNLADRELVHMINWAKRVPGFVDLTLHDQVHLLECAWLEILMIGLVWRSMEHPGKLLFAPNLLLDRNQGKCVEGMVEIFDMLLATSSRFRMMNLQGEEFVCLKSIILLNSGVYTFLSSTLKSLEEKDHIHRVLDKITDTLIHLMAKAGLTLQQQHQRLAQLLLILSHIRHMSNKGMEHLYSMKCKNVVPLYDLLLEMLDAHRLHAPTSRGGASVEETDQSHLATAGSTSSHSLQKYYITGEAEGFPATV

| SMILES | Potency |
| --- | --- |
| CNC(=S)N(C)C | inactive |
| CCc1ccccc1CC | inactive |
| Cc1ccc(S(=O)(=O)N=C=O)cc1 | inactive |
| Brc1ccc(Br)c(Br)c1 | inactive |
| c1ccc2c(c1)Cc1ccccc1-2 | inactive |
| CC(=O)OCc1ccco1 | inactive |
| CCO[Si](CCC#N)(OCC)OCC | inactive |
| CCCCCCCCCCCC(=O)OC | inactive |
| CCCCCCCO | inactive |
| CCCCC(C=O)CC (stereo not given) | inactive |
| CN(C)c1ccc(O)c2c1C[C@H]1C[C@H]3[C@H](N(C)C)C(=O)C(C(N)=O)=C(O)[C@@]3(O)C(=O)C1=C2O | inactive and 2.66 µM (active) |
| Nc1ccc(Cl)c(N)c1 | inactive |
| CCCCCCCCCCCCCCCCO | inactive |
| CCCCOC(=O)c1ccc(N)cc1 | inactive |
| COc1ccc([N+](=O)[O-])cc1N | inactive |
| CC(CCl)OP(=O)(OC(C)CCl)OC(C)CCl (stereo not given) | inactive |
| CCCCCCCCCCO | inactive |
| CC(=O)c1ccc(O)cc1 | inactive |

tested on: not listed separately; experiment: qHTS assay to identify small molecule agonists or antagonists of the thyroid stimulating hormone receptor (TSHR) signaling pathway - wild type cell line counter screen (AID 1259384); settings: HEK293 wild type, cAMP HTRF counter-screen, stronger effect = higher value; series mostly up to 92.4 µM
In short: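 Counter screen in untransfected Hek293: compounds (15-point titration, triplicate) plus phosphodiesterase inhibitor Ro20-1724 added after 18 h plating; 30 min RT. Intracellular cAMP via competitive d2/cryptate immunoassay, 1 h incubation.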

| SMILES | outcome |
| --- | --- |
| CCc1ccccc1CC | inactive |
| C=C(C)[C@H]1CC=C(C)C(=O)C1 | inactive |
| C[C@]12CC[C@@H]3c4ccc(O)cc4CC[C@H]3[C@@H]1C[C@@H](O)[C@@H]2O | inactive |
| c1ccc(Oc2ccccc2)cc1 | inactive |
| Cc1ccc(S(=O)(=O)N=C=O)cc1 | inactive |
| Brc1ccc(Br)c(Br)c1 | inactive |
| c1ccc2c(c1)Cc1ccccc1-2 | inactive |
| Clc1ccccn1 | inactive |
| CC(=O)OCc1ccco1 | inactive |
| COCCOC(=O)c1ccccc1C(=O)OCCOC | inactive |
| CN(C)c1ccc(Cc2ccc(N(C)C)cc2)cc1 | inactive |
| N[C@H](Cc1c[nH]c2ccccc12)C(=O)O | inactive |
| CCCCCCCCCCCC(=O)OC | inactive |
| C=Cc1ccc(C)cc1 | inactive |
| CCCCCCCO | inactive |
| CCCCC(C=O)CC (stereo not given) | inactive |

| SMILES | outcome |
| --- | --- |
| C=CCCCCCCCCC(=O)O | inactive |
| CN(C)c1ccc(O)c2c1C[C@H]1C[C@H]3[C@H](N(C)C)C(=O)C(C(N)=O)=C(O)[C@@]3(O)C(=O)C1=C2O | inactive |
| CN1C(=O)CC[C@H]1c1cccnc1 | inactive |
| CC1(C)OC[C@@H]2O[C@@]3(C(=O)O)OC(C)(C)O[C@H]3[C@@H]2O1 | inactive |
| O=C1c2ccccc2CCc2ccccc21 | inactive |
| C=CC[N+](C)(C)CC=C | inactive |
| Nc1ccc(Cl)c(N)c1 | inactive |
| CCCCCCCCCCCCCCCCO | inactive |
| OCc1cccc(Oc2ccccc2)c1 | inactive |
| CCCCOC(=O)c1ccc(N)cc1 | inactive |
| CC(CCl)OP(=O)(OC(C)CCl)OC(C)CCl (stereo not given) | inactive |
| CCCCCCCCCCO | inactive |
| N#Cc1ccccc1 | inactive |
| CC(=O)c1ccc(O)cc1 | inactive |
| COc1ccc(CCC(C)=O)cc1 | inactive |
